# Data published in the supplement of paper PMC3334620.
# Whole data set: some 33,000 sequences, median “E-score (-0.5 to 0.5)” near -0.0034, cut for the highest 2% near 0.25. The list comes from a sample in which the highest values are over-represented; it also holds similar and randomly drawn sequences.
# Target: T1, Yap3 (UniProt P38749)
# T1 sequence: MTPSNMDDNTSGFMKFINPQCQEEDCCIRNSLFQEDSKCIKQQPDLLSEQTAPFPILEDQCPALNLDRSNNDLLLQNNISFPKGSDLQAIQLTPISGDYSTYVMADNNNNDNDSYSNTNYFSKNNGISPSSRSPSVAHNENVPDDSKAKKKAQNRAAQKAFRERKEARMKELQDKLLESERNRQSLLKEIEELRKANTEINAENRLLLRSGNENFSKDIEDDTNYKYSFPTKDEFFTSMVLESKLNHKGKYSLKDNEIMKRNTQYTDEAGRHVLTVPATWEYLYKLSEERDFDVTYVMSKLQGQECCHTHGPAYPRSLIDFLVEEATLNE
# Test: PBM E-score (8-mer binding enrichment) (E-score (-0.5 to 0.5)); higher = stronger / more preferred TF binding
# Conditions: protein concentration: 100 nM; construct: GST-full length
# Procedure: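 Universal 'all 10-mer' protein binding microarrays (Agilent AMADID 015681) probed with GST-tagged S. cerevisiae TFs (full-length or DBD) made by in vitro transcription/translation (PURExpress), about 100-200 nM. Bound TF was detected with fluorescent anti-GST. Each ungapped 8-mer (which stands for itself and its reverse complement) is scored by the PBM enrichment score (E-score), a modified Wilcoxon-Mann-Whitney statistic from -0.5 to +0.5, computed with the Universal PBM Analysis Suite. Scale: above 0.35 generally sequence-specific binding.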
row,Sequence,PBM E-score
1,GGATCAAA,0.111
2,ATTTAACA,0.195
3,CAAATTAA,0.155
4,AGTATAAC,-0.0565
5,TATCAACA,0.123
6,ATTGCAAG,0.0639
7,GAACCCGA,-0.121
8,ACAATTTA,0.193
9,CGGAAGAC,-0.00677
10,TAAGTATA,0.275
11,GATAAATA,0.233
12,AATGGTCC,0.113
13,ACTTTACT,0.284
14,CATAAAGG,0.00277
15,CAGACCTC,-0.181
16,AGAATTCT,0.124
17,ATATATAC,0.299
18,AAATGATT,0.19
19,ACAATAAA,0.106
20,CCATAATC,0.144
21,ATCGTAAG,0.137
22,ATCTTCTA,0.0985
23,ACAACATG,0.136
24,AGCAACTA,0.143
25,CCCTGTCC,-0.276
26,ATGAATGG,0.268

row,Sequence,PBM E-score
1,AACAAAAC,0.239
2,CACATTAG,-0.0914
3,GACTGTCC,-0.203
4,AGTAATTG,0.164
5,ATAATCTA,0.229
6,CGGAGCTA,-0.142
7,ATATTTTC,0.261
8,CAACATTG,0.115
9,CGCTGCTC,-0.133
10,ATACAGGG,0.14
11,AATGAGCA,-0.00708
12,CTATGATC,-0.0167
13,GACAGAAA,0.183
14,GATCTTGA,0.0634
15,GAAGGCAC,-0.128
16,GACTCGTA,-0.126
17,AAAGAGGC,-0.0407
18,GTTGTTTA,0.273
19,CTTACGAC,0.0511
20,ACTACTAC,0.0925
21,AGACTTCC,-0.161
22,GATATTAA,0.212
23,ACGCTATC,0.109
24,GCGCTCAA,-0.131
25,GAAAGATA,0.217
26,ATTGTTAA,0.17

row,Sequence,PBM E-score
1,ATTAGATC,0.0781
2,ACAAAGAA,0.257
3,ACGAATAT,0.212
4,GACTAACA,0.142
5,GTGTGTTA,0.259
6,GATTTTCA,0.175
7,AATTCGCT,0.289
8,ACGCGCAC,-0.015
9,AACTATAA,0.186
10,CTATTTTA,0.251
11,AAAATCCA,0.28
12,AAATTAAT,0.229
13,GTCGACCA,-0.0665
14,AATAGCGT,0.195
15,ACGGAGAT,-0.0531
16,GCTAATAC,0.176
17,GGACGTCA,-0.0403
18,ATTTGTTA,0.166
19,TAACGATA,0.261
20,ATCTGCCG,0.101
21,ATTTTCAG,0.286
22,GTTAACAA,0.205
23,GTGTATTA,0.338
24,CGATGGCA,-0.145
25,ATTACGAA,0.329
26,AATATAAG,0.353

row,Sequence,PBM E-score
1,CTATTACC,-0.0641
2,GCGATGAC,0.0826
3,ATTCGTAA,0.292
4,GAATATTC,0.194
5,TGAGACAA,0.0572
6,ACATTAAA,0.229
7,GGTAATTA,0.221
8,TAATGACA,0.197
9,AGTCAGGG,-0.185
10,TCTTCAAA,0.0414
11,ATTATCGG,-0.0264
12,AAGCTTTG,0.0373
13,GATGATTA,0.0319
14,ACCCAAAC,0.0961
15,ATCTGGAG,-0.165
16,ACCTCTCT,-0.175
17,AAATGAAA,0.324
18,GGAAAGCA,0.018
19,AGCCTCAT,-0.158
20,CATATTTA,0.185
21,GACCAGAA,-0.00826
22,GATATATC,0.133
23,AATCTCAA,0.134
24,ATTGTTAC,0.288
25,CTGCGATC,-0.0633
26,ATAAATAC,0.325

row,Sequence,PBM E-score
1,ATTGTATG,0.151
2,AAGCGCTC,-0.0695
3,GTTATAAC,0.162
4,ACTAGTTC,0.0926
5,GAAAAACA,0.094
6,GGTCCCAA,-0.151
7,TAATAGTA,0.142
8,AGCTTTCC,-0.0722
9,GACTTTGA,0.00307
10,AGAGAAAA,0.0508
11,AATATCTC,0.263
12,AACACTGC,0.186
13,ACATAACC,0.0973
14,GCTATTAA,0.103
15,TAATTGCA,0.195
16,GATATGGA,0.263
17,AGAGAATA,0.208
18,CGTTAGTA,0.241
19,GACTAATC,0.175
20,ATTACTGG,-0.0154
21,AATACGTG,0.0823
22,ACCTAAAA,0.0796
23,ATAAATAT,0.267
24,ATTTCGAC,-0.0412
25,ACATATTA,0.305
26,CACTGCTA,0.025

row,Sequence,PBM E-score
1,AATGATAT,0.242
2,CGTGAACC,-0.157
3,CTGTAAGA,-0.0157
4,AAGATACA,0.262
5,ATATTAAA,0.378
6,CATATAAA,0.183
7,ACCATAAT,0.264
8,TATATTCA,0.259
9,ATTATATA,0.3
10,CTGTGGCC,-0.361
11,ATGCGCAT,0.315
12,TACTATAA,0.266
13,AATGCGCG,0.178
14,CGAGGCGC,-0.0513
15,AGTCGCGA,0.272
16,CAATATGA,0.174
17,CACGTAAA,-0.0521
18,GAAGACCA,-0.105
19,AAATTGGT,0.244
20,AATCCCCA,-0.0814
21,GTTTAATA,0.272
22,ATATCAAA,0.244
23,TAATTATA,0.285
24,AAATACTA,0.141
25,CTTACTAA,0.443
26,ATTATTTC,0.302

row,Sequence,PBM E-score
1,ATATACTC,0.126
2,GTTATGAA,0.172
3,AACTAGCT,-0.0564
4,CCATATGA,0.00159
5,GTAGTCAA,-0.0796
6,AAAATGAA,0.208
7,ACATTTTC,0.125
8,ACGAAGAT,0.0321
9,AGTAATTC,0.235
10,GATGGAGC,-0.108
11,CGCACATA,-0.0836
12,GAACGCAC,0.0357
13,GTATGAAC,0.0322
14,AGTAATAG,0.207
15,CATGATAA,0.255
16,CTGCACTC,0.0431
17,ACTATATA,0.328
18,AAATTTAT,0.144
19,ACTGTAAC,0.0996
20,GGATACGA,0.0439
21,GTTAAATA,0.178
22,CTTGTATA,0.127
23,GGGATCGA,-0.124
24,CTATCTTA,0.126
25,GCATGATA,0.184
26,ACAAGCGC,0.0537

row,Sequence,PBM E-score
1,ATTACAAG,0.166
2,TATATGAA,0.203
3,AAACTAAC,0.232
4,GTTTATTA,0.268
5,CCGCATCA,-0.0944
6,GGATATTA,0.0994
7,TCATATAA,0.203
8,AAATATTG,0.269
9,CACATAAC,-0.0392
10,AAATATCA,0.187
11,CTACTCTC,-0.0538
12,CGGTTTTA,-0.106
13,ACGTATTG,0.111
14,GCAACAAA,0.193
15,CATTATAA,0.0345
16,ACTGAAAC,0.27
17,CCCTTGAC,-0.0534
18,GAATATGA,0.168
19,CTTACGTA,0.349
20,CAATAATA,0.237
21,AATCAATC,0.139
22,AATGAGAT,0.266
23,TAACATAA,0.337
24,AGTATTAT,0.1
25,GTTATAAA,0.283
26,CACATTAC,0.276

row,Sequence,PBM E-score
1,ATACCATA,0.241
2,GAATATTA,0.263
3,GAATAATC,0.217
4,AAGAATTG,0.171
5,ATTGTCTG,0.11
6,AAATTCGG,0.153
7,GTTATTGA,0.117
8,AAATTAAA,0.319
9,GCCAATTA,0.193
10,CTTGAAAC,0.177
11,GATTACAA,0.154
12,ATATGATG,0.171
13,ATCTATCC,0.00162
14,GACACCGA,-0.136
15,ATAATCAT,0.344
16,ATCAATTA,0.318
17,ATCAGCTC,0.00619
18,AATGCGCA,0.295
19,AGTATATG,0.157
